Results on 99 compounds are retold here after PubChem BioAssay AID430 (Sanford-Burnham Center for Chemical Genomics, 2006).

Hit rate of the full screen: of about 63,000 compounds, about 1,100 (1.7%) were called active. Shown is part of a subset that was picked to be rich in actives. Results with a measured potency or affinity are listed apart. A number with no mark means an inactive call. No stated cut-off is given here; in the data, active means cytotoxicity above about 50%; inactive means the rest.

This experiment can be described thus: HPDE-C7 pancreatic duct cell viability loss – fluorescence, HTS (AID 430).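 Further: cells exposed to compound for 48 hours before viability readout; 0% = vehicle and 100% = reference cytotoxic drug.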 Conditions: HPDE-C7 pancreatic duct cells viability, at 10 µM, active compounds read high.
Turning to `CCN(c1ccccc1)c1cc(C)nc2nc(C)nn12`, the cytotoxicity was -20.9%. In the case of `CCC(=O)Nc1ccc(S(=O)(=O)Nc2cccc(C)c2)cc1OC` it was 3.2%; in that of `COC(=O)C(C)NC(=O)C1CCCN1S(=O)(=O)c1cc(C)c(Cl)cc1C` (centres undefined), 7.8%. In the case of `CCc1ccc(C(=O)N2CCN(c3ccc(F)cc3)CC2)s1`, the cytotoxicity is -18.1%.

On to `COc1ccc(Cn2c3nc4ccccc4nc3c3c(=O)n(Cc4ccco4)cnc32)cc1`, for which the cytotoxicity was 20.7%. In the case of `NC1=NC2(CCC(c3ccccc3)CC2)n2c(nc3ccccc32)N1` (centres undefined), the cytotoxicity is 77.1% (active). For `Cc1cc(N2CCOCC2)n2nc(-c3cccc(F)c3)cc2n1`, the cytotoxicity was -16.6%. Regarding `CCOc1ccccc1Oc1cn[nH]c1-c1ccc(OC)cc1O`, the cytotoxicity was 51.7% (active).

For the compound `NC(=O)CSc1nc2ccccc2n1-c1ccccc1`, the cytotoxicity is -1.9%. For the compound `CCOc1ccc(-c2nc(N)nc(C)c2-c2ccc(OC)c(OC)c2)c(O)c1`, the cytotoxicity is 3.7%. For `CCOc1ccc2noc3c2c1C(=O)c1ccccc1-3`, the cytotoxicity is 29.3%. For `CCn1cc(C(=O)N2CCCC2)c(=O)c2cc(S(=O)(=O)N3CCOCC3)ccc21`, the cytotoxicity is -4.3%. Take `COc1cc2nc(-c3cccs3)oc(=O)c2cc1OC`: the cytotoxicity is 16.9%.

Turning to `O=C(NC1CCCC1)c1cnc2n(c1=O)CCS2`, the cytotoxicity was -10.2%. In the case of `CCOc1ccc(-c2n[nH]c(C)c2Oc2ccccc2OC)c(O)c1` it was -2.5%. In the case of `C=CCN(CC=C)S(=O)(=O)c1ccc2nc(NC(=O)C(C)C)sc2c1` it was 76.7% (active); in that of `Cc1n[nH]c(=O)nc1NCc1ccccc1`, -20.4%. With `O=C(CC1COc2ccccc2O1)NC1CCCCC1` (centres undefined) the figure was -3.9%. Consider `O=c1[nH]c(CN2CCc3ccccc3C2)nc2ccccc12`, for which the cytotoxicity was 3.3%. As for `CCN(CC)C(=O)N1CCC(NC(=O)Cc2ccccc2)CC1`, the cytotoxicity was -6.6%. In the case of `Cc1oc(-c2ccccc2F)nc1CS(=O)CC(=O)NCc1cccs1` (centres undefined) it was -2.6%. On to `COc1ccccc1N1CCN(C(=O)C2CC=CCC2C(=O)O)CC1` (centres undefined), for which the cytotoxicity was 9.5%. With `CCCN1CN(Cc2ccco2)c2nc3ccccc3n2C1` the figure was -15.1%; with `N#CCCn1c(-c2nonc2NC(=O)c2ccccc2Cl)nc2ccccc21`, 41.9%.

Take `CCOc1ccc(C(=O)COC(=O)CC)cc1`: the cytotoxicity is -1.4%.

In the case of `CCOc1nc(-c2ccccc2)ccc1-c1noc(-c2cccnc2)n1`, the cytotoxicity was -30.6%. As for `COC(=O)C1=C(C)OC(N)=C(C#N)C1c1ccc(OC)c(OC)c1OC` (centres undefined), the cytotoxicity was -14.9%. Take `CC1(C)Cc2c(C#N)c(N3CCN(C(=O)c4ccco4)CC3)nc(-c3ccco3)c2CS1`: the cytotoxicity was 51.7% (active). Take `CN(C)c1ccc(S(=O)(=O)c2ccc(Cl)cc2)cc1`: the cytotoxicity was 1%.

For `C=CCNc1nc(-c2sc(NC(C)=O)nc2C)cs1`, the cytotoxicity was 11.6%. As for `CC(Sc1nnc(C2CCCCC2)n1N)C(=O)NCc1ccc2c(c1)OCO2` (centres undefined), the cytotoxicity was 0.2%.

As for `CCOc1ccccc1NC(=O)Cn1nnc(C(=O)Nc2ccc(C)cc2)c1N`, the cytotoxicity was -0.5%. For the compound `CCCCOc1ccc(OCCCC)c2c1NC1(N2)C(=O)N(C(C)=O)c2ccccc21`, the cytotoxicity was 69.8% (active).

Take `COC(=O)c1ccc(CSc2nc(N)cc(N)n2)cc1`: the cytotoxicity is -4.4%. `CCOc1cc(Br)c(C(=O)O)cc1OCC`: the cytotoxicity is -2.5%. On to `COc1ccc(-n2c(NC(=O)c3ccco3)c(C#N)c3nc4ccccc4nc32)cc1`, for which the cytotoxicity is 5.6%. With `COc1ccc(-c2cc(=O)n(-c3nc4ccccc4[nH]3)[nH]2)cc1`, the cytotoxicity is 35%.

On to `Cc1cccc(N2CCN(C(=O)c3cc4c(=O)n(C)c5ccccc5c4n3C)CC2)c1C`, for which the cytotoxicity was 61.6% (active). Turning to `FC(F)(F)c1cccnc1N1CCN(c2ncnc3nc[nH]c23)CC1`, the cytotoxicity was -5.7%. As to `CCOC(=O)CN1C(=O)C(O)=C(C(C)=O)C1c1ccccc1` (centres undefined), the cytotoxicity is -3.4%. As for `O=C(O)CCCNc1cc(N2CCC3(CC2)OCCO3)c2noc3c2c1C(=O)c1ccccc1-3`, the cytotoxicity is 34.7%.

Turning to `CCOC(=O)c1c(C)c(C(=O)Nc2ccccc2)c(C)n1CC`, the cytotoxicity was 4.4%. On to `CCOc1cc(C2c3c(n[nH]c3C)C(=O)N2c2ccc(Br)cc2)ccc1O` (centres undefined), for which the cytotoxicity was 15.4%. For `CCc1nc(SCC(=O)N2CCCc3ccccc32)c2c(=O)n(C)c(=O)n(C)c2n1`, the cytotoxicity is -9%. In the case of `Cc1ccc(S(=O)(=O)Nc2ccc3c(c2)nc2n3CCN(Cc3ccccc3)C2)cc1` it was 10.2%; in that of `N#Cc1c(/N=C/c2ccco2)oc(-c2ccccc2)c1-c1ccccc1`, 70% (active); in that of `CC(C)N1C(=O)CCC1C(=O)NC1CCCC1` (centres undefined), -3.8%. As to `CC(NC(=O)NCC1CCCO1)(C(F)(F)F)C(F)(F)F` (centres undefined), the cytotoxicity is -16%. On to `Cc1cc(NC(=O)c2cnn3c(C(F)F)cc(-c4ccccc4)nc23)no1`, for which the cytotoxicity is -6.1%.

For `CCn1cc(C(=O)NC2CCCCCC2)c2cc(OC)c(OC)cc2c1=O`, the cytotoxicity was -1.3%.

For `Cc1cc(C)c2c(c1)cc(C)c1nnc(SCC(=O)Nc3cc(C)on3)n12`, the cytotoxicity is 20.4%. For `Cc1ccc(N(CC(=O)NC2CCCCCC2)S(=O)(=O)c2c(C)nn(C)c2C)cc1`, the cytotoxicity was 3.4%. On to `COCCCN(C(=O)Nc1ccccc1)C(C)c1ccncc1` (centres undefined), for which the cytotoxicity is 4.9%. Consider `CCN1CCN(CCNC(=O)c2cn(C(C)c3ccccc3F)nn2)CC1` (centres undefined), for which the cytotoxicity is -5.9%. Take `CCCNS(=O)(=O)c1ccc(OCC(=O)NCc2ccc3c(c2)OCO3)cc1`: the cytotoxicity is 6.3%. For the compound `CN(C)S(=O)(=O)c1ccc(C(=O)Nc2ccccn2)cc1`, the cytotoxicity is 0.8%. As to `O=C(NCCc1cccc(Cl)c1)c1cccnc1`, the cytotoxicity was -6%. Consider `CCOc1ccc(N2CC(C(=O)NCCc3ccc(OC)c(OC)c3)CC2=O)cc1` (centres undefined), for which the cytotoxicity is 5.7%. As for `CSc1nc(SCC(=O)NCc2ccco2)c2c3c(sc2n1)CN(C)CC3`, the cytotoxicity is -9.6%. For `CCC(=O)N=c1sc2c(OC)ccc(OC)c2n1C`, the cytotoxicity was 1.2%. In the case of `O=C1c2[nH]nc(-c3ccccc3O)c2C(c2cccc(Cl)c2)N1CC1CCCO1` (centres undefined) it was 32.4%; in that of `COc1cc(C(=O)Oc2c(CN3CCOCC3)cc(Cl)c3cccnc23)cc(OC)c1OC`, 29%.

Consider `COc1cc(-c2ccccc2)nc(N)n1`, for which the cytotoxicity is -3.4%. On to `Cc1nn(-c2nc3ccccc3s2)c(N)c1-c1ccccc1`, for which the cytotoxicity was 6.1%.

For the compound `O=C(COC(=O)C1COc2ccccc2O1)NC(=O)NC1CCCC1` (centres undefined), the cytotoxicity is -11.8%. On to `Cc1cc2c(c(N3CCOCC3)n1)C(=O)OC2`, for which the cytotoxicity was -1.9%.

`CC1=C(C(=O)OC2CCCCC2)C(c2ccc(C)o2)C2=C(CCCC2=O)N1` (centres undefined): the cytotoxicity was -7%. In the case of `CCOC(=O)c1c(C)[nH]c(C(=O)OCC(=O)N2CCc3ccccc32)c1C`, the cytotoxicity was -15.4%. On to `Cc1cc(=O)c2cc(Cl)ccc2[nH]1`, for which the cytotoxicity was -15%. With `COc1cccc(-c2cc(C(F)(F)F)nc(N3CCOCC3)n2)c1` the figure was -14%; with `CCOC(=O)COn1c(=O)c[n+]([O-])c2ccccc21`, -1.5%; with `Cc1cc(NC(=O)c2cc(-c3cccs3)nc3ccccc23)no1`, 13.3%. `O=C(O)C1C2CCC(C2)C1C(=O)Nc1nc2ccccc2s1` (centres undefined): the cytotoxicity was -5.1%. Take `COC(=O)c1ccc(Oc2nc(C)cc(Oc3ccccc3)n2)cc1`: the cytotoxicity was -4.8%.

On to `CCOC(=O)c1[nH]c(C)c(C(=O)Nc2ccc(Cl)cc2)c1C`, for which the cytotoxicity is -8.4%. `CCCOCCOC(=O)c1[nH]c2c(c1C)C(=O)CC(c1cc(OC)ccc1OC)C2` (centres undefined): the cytotoxicity is 60.7% (active). Consider `CCCc1[nH]nc2c1C1(C(=O)N(C(C)C)c3ccccc31)C(C#N)=C(N)O2` (centres undefined), for which the cytotoxicity is -41.8%. As to `CCC(C)n1ncn(-c2ccc(N3CCN(c4ccc(OCC5COC(Cn6cncn6)(c6ccc(Cl)cc6Cl)O5)cc4)CC3)cc2)c1=O` (centres undefined), the cytotoxicity is 65.7% (active). Regarding `COc1cc2[nH]c(=O)n(CCC(=O)N3CCN(c4cccc(C)c4C)CC3)c(=O)c2cc1OC`, the cytotoxicity is 0.4%. Regarding `Cc1ccc(C)c(N2CCN(C(=O)C3CCN(c4nc(C)cc(C)n4)CC3)CC2)c1`, the cytotoxicity was 11.3%. With `Fc1ccc2[nH]c3c(N4CCN(Cc5ccc6c(c5)OCO6)CC4)ncnc3c2c1`, the cytotoxicity is 89.3% (active). `Cc1c(C(=O)OCc2ccccc2)[nH]c2c1C(=O)CC(c1ccco1)C2` (centres undefined): the cytotoxicity was 65.7% (active). Turning to `Oc1ccc2ccccc2c1/C=N/n1cnnc1`, the cytotoxicity was 10.5%. With `COc1ccccc1N1CCN(c2nc(-c3ccccc3)cc(C(F)(F)F)n2)CC1`, the cytotoxicity is 10.1%. Regarding `O=C(NC1CCc2ccccc21)C1CCN(S(=O)(=O)c2ccc(-n3cnnn3)cc2)CC1` (centres undefined), the cytotoxicity is -11%. With `O=C1NC2(CCCCC2)N=C1c1ccccc1` the figure was -3%; with `CCOc1ccccc1OCCCCN1CCCC1`, 3%. In the case of `O=C(c1coc(=O)c(Br)c1)N1CCOCC1` it was -0.3%.

Consider `Cc1nc(CNS(=O)(=O)c2ccc3c(c2)OCCO3)cs1`, for which the cytotoxicity was -11.4%. For `CCOC(=O)C1CCN(C(=O)c2ccc(SC)cc2OC)CC1`, the cytotoxicity is -4.9%. Consider `C=CCn1c(SCC(=O)NCc2ccco2)nc2sc3c(c2c1=O)CCCCC3`, for which the cytotoxicity is 2.9%. Take `N#Cc1nc(-c2ccc(OCc3ccccc3)cc2)oc1NCCN1CCOCC1`: the cytotoxicity was -1%. In the case of `O=C(c1ccccc1)N(Cc1ccc(F)cc1)C1CCS(=O)(=O)C1` (centres undefined), the cytotoxicity was -9.7%. On to `Nc1nc(C(=O)N2CCOCC2)nn1S(=O)(=O)c1ccc(Cl)cc1`, for which the cytotoxicity was 2.7%. As to `O=C(Cc1cccs1)Nc1cccc(C(=O)Nc2ccco2)c1`, the cytotoxicity is 54.2% (active). Consider `Cc1ccc(Nc2nc(C)c(CCC(C)C)c(=O)[nH]2)cc1`, for which the cytotoxicity was 7.1%.

As to `O=C(CSc1nnc(-c2ccco2)o1)NC1CC2CCC1C2` (centres undefined), the cytotoxicity was -3.3%. For `O=C(O)CCC(=O)c1ccc2c(c1)OCCO2`, the cytotoxicity was 0%. Regarding `O=C(c1ccc(COc2ccccc2Cl)o1)N1CCN(c2ccccc2)CC1`, the cytotoxicity is -4.6%.
